Inconclusive results are not listed. A call without a number means that no potency is given here. Unmarked numbers belong to inactive results. Active and inactive are the calls of the source. Calls come from the whole dose curve; as a rule, active = well fitted curve in the direction sought with a large enough effect; inconclusive = small, poorly fitted or top-dose-only effect, or another doubt; inactive = no such curve, though single readings can be large; an effect the other way counts as inactive or inconclusive.

Our source for the outcome, activity, negative = inhibition and Potency values is PubChem BioAssay (NCATS).

One assay deals with Rap guanine nucleotide exchange factor 3 (Homo sapiens) (UniProt O95398). As to the kind of experiment: Confirmatory qHTS for antagonist of cAMP-regulated guanine nucleotide exchange factor 3 (EPAC1) (AID 1645880). Note: nearly all actives have a fitted effect of over 55% in size. As to conditions: EPAC1 Rap1B-BODIPY-GDP exchange, fluorescence; series mostly up to 115 µM. Summed up: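 Nucleotide exchange uses 100 nM EPAC1, 250 nM RAP1B-BODIPY-GDP and 50 uM GDP, with compounds in a concentration-titration series. After 5 min at room temperature, fluorescence (480 nm ex/540 nm em) is read every 5 min for 30 min. Data are normalized to control ATA and DMSO.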
Sequence of Rap guanine nucleotide exchange factor 3 (Homo sapiens) (O95398 whole entry, looked up): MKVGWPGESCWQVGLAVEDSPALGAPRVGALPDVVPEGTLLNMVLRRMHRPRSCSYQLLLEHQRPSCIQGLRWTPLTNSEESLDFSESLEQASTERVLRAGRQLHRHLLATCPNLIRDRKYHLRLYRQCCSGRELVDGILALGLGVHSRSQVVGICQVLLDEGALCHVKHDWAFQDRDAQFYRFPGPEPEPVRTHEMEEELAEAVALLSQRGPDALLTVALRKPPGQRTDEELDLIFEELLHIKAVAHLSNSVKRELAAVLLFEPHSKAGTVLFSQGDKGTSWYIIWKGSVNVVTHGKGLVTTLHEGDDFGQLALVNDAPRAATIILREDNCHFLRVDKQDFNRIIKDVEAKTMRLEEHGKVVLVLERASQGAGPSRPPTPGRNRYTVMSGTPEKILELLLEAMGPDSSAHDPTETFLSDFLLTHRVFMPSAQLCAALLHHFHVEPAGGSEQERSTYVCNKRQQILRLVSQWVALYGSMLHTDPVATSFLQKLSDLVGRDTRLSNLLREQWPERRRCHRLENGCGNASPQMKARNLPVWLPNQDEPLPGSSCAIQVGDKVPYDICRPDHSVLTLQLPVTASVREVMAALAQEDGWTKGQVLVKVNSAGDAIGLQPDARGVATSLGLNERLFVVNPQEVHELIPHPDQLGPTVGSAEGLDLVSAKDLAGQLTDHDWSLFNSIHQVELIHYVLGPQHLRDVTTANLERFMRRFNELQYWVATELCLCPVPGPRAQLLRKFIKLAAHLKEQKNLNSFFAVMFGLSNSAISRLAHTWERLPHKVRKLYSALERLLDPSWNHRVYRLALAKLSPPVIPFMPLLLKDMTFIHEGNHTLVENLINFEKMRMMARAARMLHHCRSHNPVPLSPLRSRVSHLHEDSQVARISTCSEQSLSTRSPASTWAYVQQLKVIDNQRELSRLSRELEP
In general terms: qHTS replaces the single test concentration by a dilution series.
Take `CCCn1c(C)c(C(=O)c2ccc3ccccc3c2)c2ccccc21`: the result was inactive.
On the same count and under the same terms, next, `O=c1[nH]cc(N(CCCl)CCCl)c(=O)[nH]1`: “inactive”.
With `O=C1OC2(c3cc(Br)c(O)cc3Oc3c2cc(Br)c(O)[c]3[Hg])c2ccccc21` (stereo unspecified), the activity, negative = inhibition is 245% [at 22 µM].
Turning to `O=C1CN=C(c2ccccc2)c2cc(Cl)ccc2N1CC1CC1`, the compound was classed as inactive.

For the next assay the target is unchanged. As to the kind of experiment: Confirmatory qHTS for agonist of cAMP-regulated guanine nucleotide exchange factor 3 (EPAC1) (AID 1645881). Note: nearly all actives have a fitted effect of over 75% in size. Note: potency is the fitted concentration of half-maximal effect. Particulars: EPAC1 Rap1B BODIPY-GDP exchange fluorescence; series mostly up to 154 µM.
Take `CC(C)(C)c1cc(O)ccc1O`: the Potency entry is “inactive”.
The same measure, in the same setting: in the case of `CCCn1c(C)c(C(=O)c2ccc3ccccc3c2)c2ccccc21` it was “inactive”; in that of `O=c1[nH]cc(N(CCCl)CCCl)c(=O)[nH]1`, “inactive”.
Same read-out and setting: in the case of `O=[N+]([O-])c1cc(O)c(O)c([N+](=O)[O-])c1` it was “inactive”.
Same read-out and setting: in the case of `O=C1OC2(c3cc(Br)c(O)cc3Oc3c2cc(Br)c(O)[c]3[Hg])c2ccccc21` (stereo unspecified) it was 4.75 µM (active).
Regarding `O=C1CN=C(c2ccccc2)c2cc(Cl)ccc2N1CC1CC1`, the Potency entry was “inactive”.
Same read-out and setting: next, `CCCCCc1cc(O)c2c(c1)OC(C)(C)[C@@H]1CCC(C)=C[C@@H]21`: “inactive”.
